Bioassay records (PubChem)
Most compounds without a hit are left out; they make up all but 1.3% or so of the library.
NR5A2 inv ag = LRH-1 (NR5A2) inverse agonists, primary screen, cell-based, luminescence, HEK293T, StAR-luciferase reporter | Nuclear receptor subfamily 5 group A member 2 (Homo sapiens), O00482 | LRH-1 transfected, 24 h | 0.13% of 360,000 active | inhibition, % at 3.6 µM;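 active = inhibition above the mean inhibition of all tested compounds plus 3 SD, cut at about 73% in these data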;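 also: 0% = DMSO wells and 100% = reporter-only cells lacking LRH-1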
Target sequence (O00482 whole entry, looked up): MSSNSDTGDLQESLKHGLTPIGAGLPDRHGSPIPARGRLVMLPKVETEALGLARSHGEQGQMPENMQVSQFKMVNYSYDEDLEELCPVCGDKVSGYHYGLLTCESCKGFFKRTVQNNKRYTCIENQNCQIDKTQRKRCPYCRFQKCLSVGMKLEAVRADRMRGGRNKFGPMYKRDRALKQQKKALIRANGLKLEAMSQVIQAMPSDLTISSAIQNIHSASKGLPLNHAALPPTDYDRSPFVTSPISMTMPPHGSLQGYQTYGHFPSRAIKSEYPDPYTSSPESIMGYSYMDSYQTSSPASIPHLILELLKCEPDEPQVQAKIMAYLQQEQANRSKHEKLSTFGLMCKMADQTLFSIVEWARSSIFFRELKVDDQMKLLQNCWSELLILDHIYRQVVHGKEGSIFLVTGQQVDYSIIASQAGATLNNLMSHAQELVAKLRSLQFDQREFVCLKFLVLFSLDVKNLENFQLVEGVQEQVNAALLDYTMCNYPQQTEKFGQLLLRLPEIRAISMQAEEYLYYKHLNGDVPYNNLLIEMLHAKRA
NCOA1 inh = SRC1 coactivator transcriptional activity inhibitors, primary screen, cell-based, luminescence; Nuclear receptor coactivator 1 (Homo sapiens), Q15788; HEK293 GAL4-SRC1 luciferase reporter; inhibition, % at 3.6 µM; 0.12% of 360,000 active; AID 588354, 2011;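 active = inhibition above the campaign mean plus 3 SD, with each screening campaign given its own cutoff, cut at about 60% in these data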;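 also: 0% = DMSO treated cells and 100% = gossypol at 36 µM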
SRC3 inh = SRC3 coactivator transcriptional activity inhibitors, primary screen, cell-based, luminescence; AID 588352, 2011; inhibition, % at 3.6 µM; 0.17% of 360,000 active; Nuclear receptor coactivator 3 (Homo sapiens), Q9Y6Q9; HEK293 GAL4-SRC3 luciferase reporter;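 active = inhibition above a per-campaign cutoff, the mean of all compounds plus 3 SD, cut at about 60% in these data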;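 also: 0% = DMSO-treated cells and 100% = gossypol-treated cells at 36 µM; higher means less SRC3-driven luciferase light from the GAL4 reporter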
NCOA2 inhibitor = inhibition of GAL4-SRC2 driven luciferase reporter, primary screen, SRC2 inhibitor project, cell-based, luminescence | Nuclear receptor coactivator 2 (Homo sapiens), Q15596 | HEK293 GAL4-SRC2 luciferase reporter | inhibition, % at 9 µM | 0.17% of 370,000 active;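 active = inhibition above the mean inhibition of all tested compounds plus 3 SD, set per campaign, cut at about 52% in these data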;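 also: 0% = DMSO treated cells and 100% = cells given Gossypol at 36 µM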
Gli-Sufu antag = Gli-Sufu pathway antagonists, primary screen, luciferase luminescence, Sufu-KO-LIGHT cells, uHTS | Sufu-KO-LIGHT fibroblasts, Gli luciferase reporter luminescence | inhibition, % at 5 µM | 0.74% of 340,000 active;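 active = inhibition above about 55%, limit read from the data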;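 also: 0% = DMSO-treated cells and 100% = wells with medium but no cells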
NR2F2 inh = NR2F2 transcriptional activity inhibitors, primary screen, cell-based, luciferase reporter, HEK293T, luminescence; HEK293T NGFI-A luciferase reporter; inhibition, % at 8.6 µM; 0.7% of 370,000 active;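 active = inhibition above a per-plate cutoff, mean inhibition of test wells between control levels plus 3 SD, cut at about 38% in these data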;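 also: cells cotransfected with COUP-TFII expression vector driving the NGFI-A reporter; 0% = median of COUP-TF2 test wells and 100% = reporter-only cells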
VP16 Luc counter = Gal4-VP16 luciferase reporter inhibitors, counter-screen for COUP-TFII antagonist project, cell-based, luminescence, HEK293; 25% of 2,500 active; inhibition, % at 8.5 µM; shares compounds with NR2F2 inh; in the data active = inhibition above about 13%
COUP-TFII conf = NR2F2 transcriptional activity inhibitors, confirmation, cell-based, luciferase reporter, HEK293, triplicate | shares compounds with NR2F2 inh | HEK293 NGFI-A luciferase reporter, luminescence | inhibition, % at 8.5 µM | 45% of 2,500 active;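 active = mean inhibition over three repeats above a set limit taken from the earlier primary screen, cut at about 38% in these data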;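 also: 100% = cells given the luciferase reporter alone without the COUP-TF2 vector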
* marks the source's active call; other numbers are inactive results; . = not tested or not shown; ! = not active in a repeat.

SMILES | NR5A2 inv ag | NCOA1 inh | SRC3 inh | NCOA2 inhibitor | Gli-Sufu antag | NR2F2 inh | VP16 Luc counter | COUP-TFII conf
Clc1ccc([C@H]2OC[C@@]3(CNCC4CC4)CS[C@H](c4ccc(Cl)cc4)N23)cc1 | . | . | . | 6.2 | . | 7.2 | . | .
N#CC(C#N)=C(Nc1ccc(F)cc1)SCc1cccc(Br)c1 | 59.7 | 50.2 | 52.0 | 21.3 | 64.4* | 52.2* | 3.7 | 38.3*
CCCCNC(=S)N(C)/N=C/c1ccc(F)cc1 | 20.8 | 6.2 | 13.1 | 8.7 | -2.7 | 3.9 | . | .
COc1ccc(Oc2c(Cl)cnn(CC(=O)C(c3ccccc3)c3ccccc3)c2=O)cc1 | . | . | . | -3.7 | . | 1.2 | . | .
O=C1COc2ccc(S(=O)(=O)CCC(=O)N3CCN(c4cccc(Cl)c4)CC3)cc2N1 | -17.8 | -10.7 | -1.6 | -2.1 | 42.9 | 4.3 | . | .
Cc1sc2nc(CSc3ccccc3)nc(NCCN(C)C)c2c1C | 4.1 | -3.2 | 11.7 | -32.1 | 10.1 | -5.0 | . | .
CCc1ccc(-c2nc(CSCC(=O)N3CCN(c4ccccn4)CC3)c(C)o2)cc1 | 35.8 | 9.4 | 36.7 | 14.0 | 27.3 | 51.6* | 8.6 | 22.6
CCN=C1NN=C(c2cc(C)n(Cc3ccco3)c2C)CS1 | 30.5 | 51.5 | 61.7* | 71.3* | 71.2* | 72.9* | 20.8* | 91.5*
COC(=O)[C@]12C[C@H](CC(=O)N3CCSCC3)C(=O)N(Cc3cccc4ccccc34)C1=C[C@H](C(C)C)O[C@@H]2C1CC1 | . | . | . | -4.6 | . | 2.4 | . | .
CC(=O)N1C[C@H]2CON(C)[C@H]2C[C@H]1c1cccc(-c2ccccc2C)c1 | -15.1 | -14.3 | -15.8 | -11.6 | -29.0 | 78.4* | -10.9 | -5.4
FC(F)(F)c1nc(-c2ccncc2)ncc1-c1nnnn1-c1ccccc1 | 0.7 | 3.6 | 6.9 | -14.0 | 15.9 | 9.0 | . | .
Cc1c(C(=O)NCc2ccc3c(c2)OCCO3)sc(=O)n1Cc1ccc(S(=O)(=O)N(C)C)cc1 | 25.8 | 16.4 | 17.8 | -7.8 | . | 45.0* | 5.1 | 13.5
CCN1/C(=C/c2ccc3cc(C)ccc3[n+]2CC)Sc2cc(C)c(C)cc21 | 68.2 | 31.6 | 56.4 | 29.9 | 91.2* | 78.1* | 8.5 | 64.2*
CC(C)CCNC(=O)C1CCCN(C(=O)c2ccc3c(c2)NC(=O)CS3)C1 (centres undefined) | . | . | . | 0.2 | . | -2.5 | . | .
CCCCCCCCN1CCS(=O)(=O)N(Cc2ccccc2)C(C(=O)OC)C1 (centres undefined) | . | . | . | 19.4 | . | 5.0 | . | .
Cc1ccc(-n2c(C)cc(C(=O)COc3cccnc3[N+](=O)[O-])c2C)cc1 | 35.1 | 20.4 | 35.1 | 35.0 | 34.9 | 18.8 | . | .
CCn1cc(CN2CCC(n3nccc3NC(=O)CCOc3ccccc3)CC2)cn1 | 2.8 | -14.5 | 11.0 | 5.8 | 13.1 | -15.9 | . | .
O=C1NCCN1CCN1CCC(c2cn(-c3ccc(F)cc3)c3ccc(Cl)cc23)CC1 | . | . | . | 1.7 | . | 43.5* | -2.3 | 7.6
COC(=O)[C@H](C(C)C)N(CCc1cn(CC2CCCCC2)nn1)S(=O)(=O)c1ccccc1Br | . | . | . | 11.7 | . | 9.1 | . | .
O=C(c1ccc(S(=O)(=O)NCc2ccco2)cc1)N1CCN(Cc2ccccc2)CC1 | -2.4 | 7.3 | 18.3 | -7.3 | -9.6 | -8.9 | . | .
COC(=O)c1cc2c(c3c4cc(OC)ccc4n(S(=O)(=O)c4cccc(C)c4)c13)C(=O)N(C)C2 | . | . | . | -21.0 | . | 3.6 | . | .
O=C(NCCN1CCC(Cc2ccccc2)CC1)C1CCCN(S(=O)(=O)c2cccs2)C1 (centres undefined) | . | . | . | 13.1 | . | 46.7* | -0.6 | 6.2
CC(C)(C)CCNc1nc(-c2ccccn2)nnc1-c1ccccc1 | . | . | . | . | . | 51.6* | 4.2 | 13.5
O=S(=O)(c1cccc(Br)c1)N1CCN(c2ncnc3scc(-c4ccccc4)c23)CC1 | 12.9 | -5.6 | -38.0 | 19.5 | 1.9 | 7.0 | . | .
Cc1sc2ncnc(NCC(O)c3ccccc3)c2c1C (centres undefined) | -40.8 | -44.8 | -27.3 | -10.2 | 22.2 | 43.5* | -75.9 | 13.1
SMILES | NR5A2 inv ag | NCOA1 inh | SRC3 inh | NCOA2 inhibitor | Gli-Sufu antag | NR2F2 inh | VP16 Luc counter | COUP-TFII conf
CCC(=O)N1CCc2cc(S(=O)(=O)CCC(=O)Nc3ccc(CC)cc3)ccc21 | -11.9 | -31.7 | 0.6 | 20.1 | 4.5 | -3.6 | . | .
Cc1cc(C)n(Cc2ccc(NC(=O)c3ccc(COc4ccccc4Br)cc3)cc2)n1 | 21.1 | 21.5 | 37.2 | 25.2 | 1.7 | 63.4* | -7.5 | 26.4
CCOC(=O)[C@@]12CCCC3=C1N(CCC3)C(=O)[C@H]2CC(=O)NCC12CC3CC(CC(C3)C1)C2 | . | . | . | -6.4 | . | 3.4 | . | .
O=C(c1ccc(F)cc1)C1CCN(c2ncnc3sccc23)CC1 | . | . | . | . | . | 62.6* | 2.9 | 56.0*
CCCc1nnc(NC(=O)CCC(=O)N2CCN(Cc3cc(F)ccc3OC)CC2)s1 | 10.9 | 4.0 | 5.0 | 11.7 | 6.2 | 1.5 | . | .
O=C(CN1C(=O)C2(OCCCO2)c2ccccc21)NCc1ccccc1Cl | . | . | . | 5.9 | . | -9.5 | . | .
Oc1ccc2ccccc2c1CN1CCCCC1 | -8.9 | -18.7 | -4.9 | -9.0 | 22.6 | 44.8* | -3.8 | 2.8
Cc1cc(/C=C2\SC(=S)N(C)C2=O)c(C)n1-c1ccccc1O | -1.6 | -14.2 | -7.1 | 13.3 | 1.7 | 42.8* | -106.8 | 13.0
CCCCCCCCCCCCCCCC[n+]1ccccc1 | 47.5 | 8.9 | 35.7 | 8.9 | 83.5* | 50.8*! | 1.4 | 26.2
NNc1ccc2c(C(F)(F)F)cc(C(F)(F)F)nc2n1 | 6.5 | 3.4 | 5.1 | -2.1 | -16.6 | 17.1 | . | .
NC(=O)c1ccc(NC(=O)c2ccc(CN3CCOCC3)cc2)cc1 | -17.7 | -10.8 | -19.8 | -9.6 | -4.8 | -2.7 | . | .
Cc1cc(-c2ccc(C(C)C)c(S(=O)(=O)N3CCOc4ccccc43)c2)on1 | 4.2 | -5.6 | 4.7 | -6.5 | 3.9 | 8.6 | . | .
O=S(=O)(c1ccc(-c2csc(Nc3ccc(F)cc3)n2)cc1)N1CCCC1 | 47.6 | 10.9 | -2.6 | 24.4 | 26.0 | 46.5* | -10.6 | 23.9
Cc1ccc(NC(=O)C2CCN(S(=O)(=O)c3ccc4c(c3)NC(=O)C(C)S4)CC2)cc1Cl (centres undefined) | 0.8 | 13.2 | 20.6 | 18.2 | 59.6* | 64.4* | 12.6 | 46.9*
CC(=O)Nc1ccc(S(=O)(=O)Nc2c(C)n(C)n(-c3ccccc3)c2=O)cc1 | 4.3 | -1.9 | 14.3 | 18.2 | 3.2 | 4.9 | . | .
C=CCN1C(=O)[C@@H](CC(=O)N2CCSCC2)[C@]2(C(=O)OC)CCCCC=C12 | . | . | . | 5.1 | . | -32.0 | . | .
Cc1cc(/C=C2/SC(=S)N(c3cccc(Cl)c3)C2=O)c(C)n1-c1cccnc1 | 35.7 | 11.6 | 10.6 | 2.0 | 15.0 | 64.9* | -21.8 | 64.3*
CN(C(=O)c1cn(C)c2ccccc12)c1ccc(Oc2cccnc2)cc1 | . | . | . | 22.9 | . | 47.2* | -3.5 | 36.9
